L3MBTL1 inh – qHTS Assay for the Inhibitors of L3MBTL1; Potency, µM (titrated, usually from 57.1 µM), inactives show at the highest dose activity, negative = inhibition, most hits filed as inhibitors; actives 0.66% (n = 230,000); AlphaScreen L3MBTL1–H3K9me1 peptide binding; further: potency means the concentration at half of the fitted maximal effect; on the % scale 0 is the no-effect control and ±100 the full control effect; nearly all actives have a fitted effect of over 60% in size
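AlphaScreen proximity signal between nickel-chelate acceptor and streptavidin donor beads (final 10 ug/mL) reports binding of 50 nM L3MBTL1 to 75 nM biotin-H3 K9me1 peptide; complex incubated with compounds 30 min at room temperature; cefsulodin titration as control.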
BAZ2B inh – qHTS Assay for Inhibitors of BAZ2B. Bromodomain adjacent to zinc finger domain protein 2B (Homo sapiens), Q9UIF8. AlphaScreen BAZ2B-H3K14Ac peptide displacement. Potency, µM (series often up to 114 µM), for the others: at the highest dose activity change, negative = inhibition, hits mostly inhibitors. actives 4.4% (n = 360,000); further: potency means the concentration at half of the fitted maximal effect; on the % scale 0 is the no-effect control and ±100 the full control effect; nearly all actives have a fitted effect of over 60% in size
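Protein-peptide AlphaScreen: BAZ2B 50 nM, b-H3K14Ac 50 nM, 1x PBS pH 7.4 + 0.01% Tween-20. Preincubation 30 min RT; cpd 30 min RT (top 110 uM); beads 20 min RT, light-protected.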
PI5P4Ka inh – qHTS for Inhibitors of phosphatidylinositol 5-phosphate 4-kinase (PI5P4K) | PI5P4Kalpha enzyme, ADP-Glo luminescence, 60 min; stronger effect = lower value | max response, % | actives 1.2% (n = 330,000) | AID 652105, 2013; active means max response of -50% or lower; inconclusive means between -30% and -50%; inactive means -30% or higher; further: value at the top dose of about 77 µM; on the % scale 0 is the no-effect control and ±100 the full control effect
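Quantitative HTS of the MLSMR library against PI5P4Kalpha with substrate. ATP added last at 5 microM final; room temperature, 60 minutes. Remaining ATP depleted, ADP converted and read as luminescence.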
G9a inh – qHTS Assay for Inhibitors of Histone Lysine Methyltransferase G9a | actives 8.8% (n = 350,000) | G9a H3K9 monomethylation, AlphaScreen, 2 h | Potency, µM (doses to about 102 µM), for inactives: at the highest dose activity, negative = inhibition, usual class: inhibitors | Histone-lysine N-methyltransferase EHMT2 (Homo sapiens), Q96KQ7 | AID 504332, 2011; further: potency means the concentration at half of the fitted maximal effect; on the % scale 0 is the no-effect control and ±100 the full control effect; nearly all actives have a fitted effect of over 75% in size
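Methyltransferase reactions run at room temperature for 2 h (20 nM enzyme, 500 nM biotin-H3K9 peptide, 20 uM SAM) after a 15 min compound preincubation; product detected by AlphaScreen beads and anti-H3K9me1 antibody.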
JMJD2A Tudor – qHTS Assay for Inhibitors of JMJD2A-Tudor Domain. AlphaScreen JMJD2A-Tudor / H3K4me3 peptide binding. Potency, µM (highest dose often 114 µM), without a hit: at the top dose activity change, negative = inhibition, hits mostly inhibitors. actives 4.4% (n = 390,000). AID 504339, 2011. Lysine-specific demethylase 4A (Homo sapiens), O75164; further: potency means the concentration at half of the fitted maximal effect; on the % scale 0 is the no-effect control and ±100 the full control effect; nearly all actives have a fitted effect of over 50% in size
Target sequence (O75164 whole entry, looked up, the tested form may be a part): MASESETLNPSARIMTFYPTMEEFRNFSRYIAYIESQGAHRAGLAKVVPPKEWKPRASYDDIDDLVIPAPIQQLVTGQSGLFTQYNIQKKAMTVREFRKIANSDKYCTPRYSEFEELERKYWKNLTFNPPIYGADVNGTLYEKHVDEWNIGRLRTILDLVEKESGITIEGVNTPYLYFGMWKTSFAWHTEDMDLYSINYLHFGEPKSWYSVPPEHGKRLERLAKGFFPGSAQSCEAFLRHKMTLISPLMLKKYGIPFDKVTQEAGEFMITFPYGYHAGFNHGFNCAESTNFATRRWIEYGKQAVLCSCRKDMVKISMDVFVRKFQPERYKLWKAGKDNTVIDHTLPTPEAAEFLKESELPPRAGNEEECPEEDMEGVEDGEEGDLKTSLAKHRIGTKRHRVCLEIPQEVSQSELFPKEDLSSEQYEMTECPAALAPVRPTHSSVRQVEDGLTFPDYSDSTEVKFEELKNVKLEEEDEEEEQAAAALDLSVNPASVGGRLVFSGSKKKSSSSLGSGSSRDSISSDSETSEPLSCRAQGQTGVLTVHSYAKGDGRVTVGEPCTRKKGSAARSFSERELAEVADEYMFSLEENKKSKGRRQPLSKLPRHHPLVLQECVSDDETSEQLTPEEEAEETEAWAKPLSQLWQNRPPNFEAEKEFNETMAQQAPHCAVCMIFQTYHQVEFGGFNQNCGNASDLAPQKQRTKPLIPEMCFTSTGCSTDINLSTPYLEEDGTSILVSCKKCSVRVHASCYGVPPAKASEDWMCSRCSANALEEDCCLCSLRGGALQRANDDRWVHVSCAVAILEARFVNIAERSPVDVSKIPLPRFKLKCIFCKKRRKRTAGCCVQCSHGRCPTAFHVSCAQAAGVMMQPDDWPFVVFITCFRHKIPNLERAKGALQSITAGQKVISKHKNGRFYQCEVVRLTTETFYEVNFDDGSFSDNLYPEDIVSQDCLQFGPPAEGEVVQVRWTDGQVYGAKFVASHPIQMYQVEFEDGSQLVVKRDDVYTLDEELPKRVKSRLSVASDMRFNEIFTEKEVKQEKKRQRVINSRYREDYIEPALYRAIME
HP1b binding inh – HTS for Inhibitors of HP1-beta Chromodomain Interactions with Methylated Histone Tails; Potency, µM (titrated, usually from 114 µM), inactives show top-dose activity change, negative = inhibition, most hits filed as inhibitors; AID 540317, 2011; AlphaScreen HP1-beta / biotin-H3K9me3 peptide binding; actives 0.56% (n = 390,000); Chromobox protein homolog 1 (Homo sapiens), P83916; further: potency means the concentration at half of the fitted maximal effect; nearly all actives have a fitted effect of over 70% in size
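AlphaScreen: HP1-beta (50 nM) preformed 30 min with biotin-H3(1-18)K9me3 peptide (50 nM) in PBS pH 7.4, 0.01% Tween-20. Compound added for 30 min at RT, then streptavidin donor/nickel chelate acceptor beads (10 ug/mL) for 30 min.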
* marks the source's active call; other numbers are inactive results; [ ] = another dose, or the depositor's remark. Sampled rows, rich in hits. Any-hit rate of the full collection: about 11%. Unless noted, the call rests on the fitted dose curve; in most records, active means well fitted inhibition curve with a large enough effect; inconclusive means small, poorly fitted or top-dose-only effect; inactive means no such curve, though single readings can be large or run the other way.

`CCOc1ccccc1OCC(=O)Nc1cc2c(cc1C(=O)O)OCCCO2` gave BAZ2B inh -11.0%, PI5P4Ka inh 2.9, G9a inh 25.1µM*, JMJD2A Tudor -0.8% and HP1b binding inh 57.0%.
For COc1ccc(S(=O)(=O)N(C)C(C)CCc2ccco2)cc1 (centres undefined) the results were BAZ2B inh -27.2%, PI5P4Ka inh -28.3, G9a inh 79.4µM*, JMJD2A Tudor -9.3% and HP1b binding inh 12.2%.
For COc1ccc(CNC(=O)CN2CCN(S(=O)(=O)c3cc(Br)ccc3Br)CC2)cc1OC the results were L3MBTL1 inh -2.0%, BAZ2B inh -3.9%, PI5P4Ka inh 2.4, G9a inh 50.1µM*, JMJD2A Tudor -27.0% and HP1b binding inh 6.2%.
CCOC(=O)C(CC)Sc1ccc2nnc(-c3ccc(F)cc3)n2n1 (centres undefined) was read as JMJD2A Tudor 0.8%[57.1 µM] and HP1b binding inh 24.9%[57 µM].
For Cn1c(=O)oc2cc(S(=O)(=O)N3CCCC(C(=O)NCCc4ccc(Cl)cc4)C3)ccc21 (centres undefined) the results were BAZ2B inh 1.9%, G9a inh 1.0%[59 µM], JMJD2A Tudor 1.0% and HP1b binding inh 44.0%.
`Cc1ccc(CN(C(=O)c2ccccc2Br)C2CCS(=O)(=O)C2)o1` (centres undefined) gave BAZ2B inh -15.7%, G9a inh 6.9%[59 µM], JMJD2A Tudor -32.3% and HP1b binding inh 7.8%.
Cc1ccc(C)c(S(=O)(=O)N/N=C/c2cccnc2)c1 was read as L3MBTL1 inh -0.3%, BAZ2B inh -1.1%, PI5P4Ka inh 3.6, G9a inh inconclusive, JMJD2A Tudor -25.2% and HP1b binding inh 36.8%.
`CCOc1ccc(S(=O)(=O)N2CCOCC2)cc1NC(=O)C1CSC2(C)CCC(=O)N12` (centres undefined) gave L3MBTL1 inh -3.0%, BAZ2B inh -17.4%, PI5P4Ka inh -10.9, G9a inh 44.7µM*, JMJD2A Tudor -2.1% and HP1b binding inh 15.4%.
For COc1ccc(C2C=C(c3ccc(F)cc3)NC(=S)N2)cc1OC (centres undefined) the results were L3MBTL1 inh -11.9%, BAZ2B inh inconclusive, PI5P4Ka inh -11.7, G9a inh 44.7µM*, JMJD2A Tudor -29.7% and HP1b binding inh inconclusive.
For COc1ccc(O)c(/C=N/NC(=S)Nc2cccc(S(=O)(=O)N(C)C)c2)c1 the results were L3MBTL1 inh 10µM*, BAZ2B inh 7.94µM*, PI5P4Ka inh -55.6*, G9a inh inconclusive, JMJD2A Tudor 22.4µM* and HP1b binding inh -32.1%.
For O=C(COc1ccc(Cl)cc1)NCC(c1ccco1)S(=O)(=O)c1ccc(F)cc1 (centres undefined) the results were BAZ2B inh -18.5%, G9a inh -2.2%[59 µM], JMJD2A Tudor -19.8% and HP1b binding inh 8.9%.
For CCCCC[C@H]1CN(CCCC)C(=O)[C@@H]1CC(=O)NCc1ccc(OC)cc1 the results were L3MBTL1 inh -3.4%, BAZ2B inh 2.4%, PI5P4Ka inh -4.0, G9a inh 20.3%, JMJD2A Tudor -3.6% and HP1b binding inh 47.9%.
`C/C(=N\NC(=O)c1ccccc1)c1ccc2c(c1)OCO2` gave BAZ2B inh inconclusive, G9a inh 16.0%[59 µM], JMJD2A Tudor 2.2% and HP1b binding inh 39.9%.
`CCc1ccc(S(=O)(=O)c2nnn3c2nc(NC(C)C)c2cc(Cl)ccc23)cc1` gave BAZ2B inh 5.9%, G9a inh 4.3%[59 µM], JMJD2A Tudor -14.2% and HP1b binding inh 6.6%.
For CN(C)/C=C1\N=C(c2cccs2)OC1=O the results were L3MBTL1 inh 0.6%, BAZ2B inh -2.8%, PI5P4Ka inh -1.6, G9a inh -13.3%, JMJD2A Tudor -6.4% and HP1b binding inh 12.4%.
O=C(CNC(=O)c1ccccc1F)OCc1cc(=O)n2ccsc2n1 was read as BAZ2B inh 6.7%, G9a inh 7.7%[59 µM], JMJD2A Tudor 0.7% and HP1b binding inh 59.2%.
CC1CCCN(S(=O)(=O)c2ccc(NC(=O)CN3CCN(C)CC3)cc2)C1 (centres undefined) was read as L3MBTL1 inh 11.6%, BAZ2B inh 79.4µM*, G9a inh inconclusive, JMJD2A Tudor inconclusive and HP1b binding inh 7.4%.
Screening CC1CCCCN1C(=O)CSc1nc2ccccc2nc1Cc1ccccc1 (centres undefined) returned BAZ2B inh 14.5%, G9a inh 10.3%[59 µM], JMJD2A Tudor 13.6% and HP1b binding inh 34.7%[57 µM].
C=CC[n+]1c(/C=C2\C=Cc3cc(C)ccc3N2CC)ccc2ccccc21 was read as L3MBTL1 inh inconclusive, BAZ2B inh 35.5µM*, PI5P4Ka inh -11.9, G9a inh 28.2µM*, JMJD2A Tudor 50.1µM* and HP1b binding inh inconclusive.
`Cc1cn(C2CCCCO2)c(=O)nc1NO` (centres undefined) gave PI5P4Ka inh 1.8, JMJD2A Tudor 89.1µM* and HP1b binding inh 14.1%.
Screening O=C1/C(=C/C=C/c2ccco2)SC(=S)N1NS(=O)(=O)c1ccccc1 returned BAZ2B inh 7.08µM*, PI5P4Ka inh -80.9*, G9a inh 3.16µM*, JMJD2A Tudor 3.55µM* and HP1b binding inh 10µM*.
Nc1ccc2cccc(O)c2c1 was read as PI5P4Ka inh -79.5*, JMJD2A Tudor 28.2µM* and HP1b binding inh inconclusive.
Screening Cn1c2c(c(=O)n(C)c1=O)C(CC(=O)Nc1ccccc1)C(=O)N2 (centres undefined) returned L3MBTL1 inh 10.9%, BAZ2B inh 10.3%, G9a inh -21.6%[59 µM], JMJD2A Tudor -1.5% and HP1b binding inh 13.7%.
Screening Cc1n[nH]c(=O)c2c(NC(=O)CSc3nnc(C4CC4)n3C)oc(C)c12 returned L3MBTL1 inh 2.8%, BAZ2B inh -38.4%, PI5P4Ka inh 0.4, G9a inh 39.8µM*, JMJD2A Tudor -13.8% and HP1b binding inh 47.2%.
`CC(C)c1ccc(Nc2n[nH]c(=S)s2)cc1` gave PI5P4Ka inh -65.3*.
`COc1cc(F)c(S(=O)(=O)N2CCCN(S(=O)(=O)c3ccc(NC(C)=O)cc3)CC2)c(F)c1` gave JMJD2A Tudor -27.2%.
`CC(=O)OCCNc1cc(SC(C)C)c2nonc2c1[N+](=O)[O-]` gave L3MBTL1 inh -20.8%, BAZ2B inh inconclusive, PI5P4Ka inh 0.0, G9a inh -2.7%, JMJD2A Tudor -23.7% and HP1b binding inh 19.2%.

Assay outcomes as filed in PubChem BioAssay.
